Reference: PubChem BioAssay (NCATS)
Where “and” joins values, the source holds several entries; their conditions need not be identical. Equal entries are not always repeated. Records with an inconclusive call do not appear. A number with no mark means an inactive call. Calls of active or inactive are those of the source. Calls follow the shape of the dose curve; as a rule, active = well fitted activation curve with a large enough effect; inconclusive = small, poorly fitted or top-dose-only effect; inactive = no such curve, though single readings can be large or run the other way.

The molecules below were run against Cellular tumor antigen p53 (Homo sapiens) (UniProt P04637) (assay: Primary qHTS for small molecule compounds that upregulate eGFP-tagged delta133p53alpha (in N-terminal) cells. (AID 2060322; also: nearly all actives have a fitted effect of over 75% in size;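 as to activation: cells pre-induced with doxycycline then dosed without doxycycline; series mostly up to about 56 µM; 0% = DMSO vehicle and 100% = reference activator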)). Details: NCI-H358 eGFP-delta133p53alpha fluorescence, 24 h; activation: active compounds read high.
Outline: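 NCI-H358 cells pre-induced 24 h with 10 ng/ml doxycycline for eGFP-delta133p53alpha, plated dox-free and exposed 24 h at 37C to titrated compounds. Fixed, Hoechst-stained; gated GFP peak intensity by laser scanning cytometry, normalized to DMSO (0%) and 57.5 uM 5-azacytidine (100%).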
Potency is read from the fitted curve at half-maximal effect.

Sequence of Cellular tumor antigen p53 (Homo sapiens) (P04637 whole entry, looked up): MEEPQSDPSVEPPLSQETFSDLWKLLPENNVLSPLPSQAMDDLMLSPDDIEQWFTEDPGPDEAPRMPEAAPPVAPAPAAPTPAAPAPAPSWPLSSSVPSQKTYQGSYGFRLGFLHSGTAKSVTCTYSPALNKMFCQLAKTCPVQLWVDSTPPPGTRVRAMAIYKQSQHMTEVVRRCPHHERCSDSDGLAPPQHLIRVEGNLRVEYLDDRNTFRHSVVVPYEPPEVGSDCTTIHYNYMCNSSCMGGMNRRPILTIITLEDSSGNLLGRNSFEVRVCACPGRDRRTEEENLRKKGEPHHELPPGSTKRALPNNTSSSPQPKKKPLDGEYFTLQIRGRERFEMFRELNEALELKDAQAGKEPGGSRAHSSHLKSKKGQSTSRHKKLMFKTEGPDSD

Q: Which activation does the source give for COCc1c(C(C)C)nc(C(C)C)c(/C=C/[C@@H](O)C[C@@H](O)CC(=O)O)c1-c1ccc(F)cc1 here?
A: 27.7%

Q: For CC(C)[C@@H]1CC[C@@H](C)CC1=O, which activation is on record?
A: 16.4%

Q: With CN1CCN(c2c(F)cc3c(=O)c(C(=O)O)cn4c3c2OCN4C)CC1 as the molecule, how does the activation read?
A: -9.21%

Q: For CCCCOc1ccc(C(=O)CCN2CCCCC2)cc1, which activation is on record?
A: 10.9%

Q: For O=C(O)[C@H]1O[C@H](Oc2cc3oc(-c4ccccc4)cc(=O)c3c(O)c2O)[C@H](O)[C@@H](O)[C@H]1O, which activation is on record?
A: 28.4%

Q: For NCCCC[C@H](N[C@@H](CCc1ccccc1)C(=O)O)C(=O)N1CCC[C@H]1C(=O)O, which activation is on record?
A: -3.95%

Q: For CC1(C)O[C@@H]2C[C@H]3[C@@H]4CCC5=CC(=O)C=C[C@]5(C)[C@@H]4[C@@H](O)C[C@]3(C)[C@]2(C(=O)CO)O1, which activation is on record?
A: 10.4%

Q: How did the activation turn out when O=C(O)c1ccccc1S was run?
A: 19.8%

Q: With C=CS(=O)(=O)N1CCCN(c2cc(NCCC(=O)O)nc(-c3ccccn3)n2)CC1 as the molecule, how does the activation read?
A: -4.47%

Q: Which activation does the source give for Cc1cccc(C)c1NC(=O)CC12CCCN1CCC2 here?
A: 5.86%

Q: Which activation does the source give for NC(=O)N1c2ccccc2CC(=O)c2ccccc21 here?
A: 19.2% and 34.6%

Q: O=C(O)Cc1csc(-c2ccc(Cl)cc2)n1 was tested. Which activation did it give?
A: 15.3%

Q: Which activation does the source give for CCCCN(CCN(CCCC)C(=O)N1CCOCC1)C(=O)N1CCOCC1 here?
A: -21.8%

Q: Which activation does the source give for CON=C(C(=O)N[C@@H]1C(=O)N2C(C(=O)OCOC(=O)C(C)(C)C)=C(C=Cc3scnc3C)CS[C@H]12)c1csc(N)n1 here?
A: -6.48%

Q: CCN(CC)CCNC(=O)c1c(C)[nH]c(C=C2C(=O)Nc3ccc(F)cc32)c1C was tested. Which Potency did it give?
A: 12.5 µM (active)

Q: For O=C(Nc1cccc2c(=O)cc(-c3nn[nH]n3)oc12)c1ccc(OCCCCc2ccccc2)cc1, which activation is on record?
A: -4.79%

Q: CC[C@H]1OC(=O)[C@H](C)[C@@H](O[C@H]2C[C@@](C)(OC)[C@@H](O)[C@H](C)O2)[C@H](C)[C@@H](O[C@@H]2O[C@H](C)C[C@H](N(C)C)[C@@H]2O)[C@](C)(OC)C[C@@H](C)C(=O)[C@H](C)[C@@H](O)[C@]1(C)O was tested. Which activation did it give?
A: -25.1%

Q: For CCCCCCCCCCCCCCCCCCO, which activation is on record?
A: 3.35%

Q: COc1ccc(-c2cc(=S)ss2)cc1 was tested. Which activation did it give?
A: -4.18%

Q: CC(C)=CCCC(C)=CCCC(C)=CCCC(C)=CCCC(C)=CCCC(C)=CCCC(C)=CCCC(C)=CCCC(C)=CCO was tested. Which activation did it give?
A: 8.65%

Q: Which activation does the source give for NS(=O)(=O)c1cc(-c2nn[nH]n2)c(NCc2cccs2)cc1Cl here?
A: 5.02%

Q: For CCOC(=O)[C@H](CCc1ccccc1)N[C@@H](C)C(=O)N1Cc2cc(OC)c(OC)cc2C[C@H]1C(=O)O, which activation is on record?
A: -5.86%

Q: NC[C@H]1O[C@H](O[C@H]2[C@@H](O)[C@@H](O[C@H]3O[C@H](CO)[C@@H](O)[C@H](N)[C@@H]3O)[C@H](N)C[C@@H]2N)[C@H](N)C[C@H]1O was tested. Which activation did it give?
A: 25.5%

Q: COC(=O)/C=C\C(=O)OC was tested. Which activation did it give?
A: -9.6%

Q: Which activation does the source give for CC(=O)O[C@H]1CC[C@@]2(C)C(=CC[C@@H]3[C@@H]2CC[C@]2(C)C(C(C)=O)=CC[C@@H]32)C1 here?
A: 4.18%

Q: With NC(=O)C(c1ccccc1)(c1ccccc1)[C@@H]1CCN(CCc2ccc3c(c2)CCO3)C1 as the molecule, how does the Potency read?
A: 19.5 µM (active)

Q: For Cc1cc(C)c2nc(-c3ccccn3)cc(C(=O)Nc3ccc(S(=O)(=O)Nc4onc(C)c4C)cc3)c2c1, which activation is on record?
A: 8.11%

Q: Which Potency does the source give for CO[C@H]1/C=C\O[C@@]2(C)Oc3c(C)c(O)c4c(O)c(c(C=NN5CCN(C6CCCC6)CC5)c(O)c4c3C2=O)NC(=O)C(C)=CC=C[C@H](C)[C@H](O)[C@@H](C)[C@@H](O)[C@@H](C)[C@H](OC(C)=O)[C@H]1C here?
A: 24.3 µM (active)

Q: How did the activation turn out when COC1=C2C[C@@H](C)C[C@H](OC)[C@@H](O)[C@@H](C)C=C(C)[C@H](OC(N)=O)[C@@H](OC)C=CC=C(C)C(=O)NC(=CC1=O)C2=O was run?
A: -17.1%

Q: Which activation does the source give for CCN(CC)CCOC(=O)C(c1ccccc1)C1CCCCC1 (stereo not given) here?
A: 14.2%

Q: With O=C1CCc2ccccc2O1 as the molecule, how does the activation read?
A: -6.7%

Q: For CCc1cc2cc(OC)c(OC)cc2c(Cc2ccccc2)n1, which activation is on record?
A: -22.6%

Q: CCCc1ncc(C(=O)O)s1 was tested. Which activation did it give?
A: -8.37%

Q: For CCCCC1=NC2(CCCC2)C(=O)N1Cc1ccc(-c2ccccc2-c2nn[nH]n2)cc1, which activation is on record?
A: 6.69%

Q: For CC[C@]12C=CCN3CC[C@@]4(c5cc([C@@]6(C(=O)OC)C[C@H]7C[C@@H](C(C)(F)F)CN(Cc8c6[nH]c6ccccc86)C7)c(OC)cc5N(C)[C@H]4[C@@](O)(C(=O)OC)[C@H]1OC(C)=O)[C@@H]32, which activation is on record?
A: -7.99%

Q: COCCCCC(=NOCCN)c1ccc(C(F)(F)F)cc1 was tested. Which activation did it give?
A: 8.31%

Q: With CNCc1ccccc1 as the molecule, how does the activation read?
A: 6.21%

Q: How did the activation turn out when c1ccc(OCc2ccc(CCCN3CCOCC3)cc2)cc1 was run?
A: -7.53%

Q: How did the activation turn out when CC(C=CC=C(C)C=CC1=C(C)CCCC1(C)C)=CC=CC=C(C)C=CC=C(C)C=CC1=C(C)CCCC1(C)C was run?
A: 13.6%

Q: Which activation does the source give for O=C(CN1CCN(Cc2ccc3c(c2)OCO3)CC1)N1c2ccccc2Sc2ccccc21 here?
A: 1.69%
